Sampled rows, rich in hits. Any-hit rate of the full collection: about 6.6%.
KB-V1 cytotox: kills drug-selected multidrug resistant KB-V1 cells; AID 1347076; Potency, µM (series often up to 46.1 µM), usual class: cytotoxic; KB-V1 MDR cells viability, CellTiter-Glo, 72 h; hit rate 3.4% among 400,000; further: on the % scale 0 is the no-effect control and ±100 the full control effect; nearly all actives have a fitted effect of over 60% in size
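Cells of the MDR subline KB-V1 are plated, dosed with compound at multiple concentrations, and incubated 72 h at 37 degrees C; CellTiter-Glo is then added and luminescence read after 10 min.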
PTAP TSG101 blk: blocks PTAP/TSG101 interaction to inhibit HIV-1 budding; Fluorescence polarization, FITC-PTAP peptide / Tsg101 binding; 340,000 tested, under 10 active; Q99816; Potency, µM (top dose mostly 115 µM), for inactives: at the top dose activity change, negative = inhibition, usual class: inhibitors; active means well fitted inhibition curve with a large enough effect in the main read-out, with a control signal flat, not every such curve was filed as active; inconclusive means small, poorly fitted or top-dose-only effect, or effect the other way, or a change in a side signal; inactive means no such curve, though single readings can be large or run the other way; further: % of control where 0% means no effect
Target sequence (Q99816 whole entry, looked up): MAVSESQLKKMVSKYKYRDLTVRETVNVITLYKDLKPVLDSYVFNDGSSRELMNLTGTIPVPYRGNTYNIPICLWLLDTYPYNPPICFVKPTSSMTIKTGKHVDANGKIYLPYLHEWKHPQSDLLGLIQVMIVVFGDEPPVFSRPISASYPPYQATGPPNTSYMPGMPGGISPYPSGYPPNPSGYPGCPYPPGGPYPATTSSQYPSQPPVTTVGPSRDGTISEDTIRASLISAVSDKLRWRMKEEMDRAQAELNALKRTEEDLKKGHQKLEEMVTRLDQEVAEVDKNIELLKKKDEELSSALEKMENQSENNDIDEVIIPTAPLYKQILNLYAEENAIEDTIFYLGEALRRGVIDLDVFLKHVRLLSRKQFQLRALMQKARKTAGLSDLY
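Compounds were pin-transferred onto Tsg101 binding domain (10 uM final) in HEPES pH 7.5 buffer, then FITC-PTAP peptide was added at 50 nM final. After 20 min at RT, polarization reported peptide displacement across a qHTS concentration series.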
SW480 rerep: induces DNA re-replication in SW480 colon adenocarcinoma cells; hit rate 1.8% among 340,000; SW480 DNA re-replication, Hoechst DNA content imaging, 48 h; Potency, µM (top dose mostly 46.1 µM), without a hit: top-dose re-replication activation, hits mostly activators; further: % of control where 0% means no effect; nearly all actives have a fitted effect of over 55% in size
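Quantitative HTS format with DMSO vehicle controls; 48 hr drug incubation at 37 C, then 40 min Hoechst staining and scanning imager measurement at 405 nm excitation.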
KB-3-1 tox: kills parental KB-3-1 adenocarcinoma cells; hit rate 1.4% among 400,000; AID 1347075; Potency, µM (highest dose often 46.1 µM), hits mostly cytotoxic; KB-3-1 viability, CellTiter-Glo ATP luminescence, 72 h; further: on the % scale 0 is the no-effect control and ±100 the full control effect; nearly all actives have a fitted effect of over 60% in size
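Parental KB-3-1 viability, qHTS format: 72 h compound exposure, 37 °C; CellTiter-Glo; media-only wells and DMSO plates as controls; concentration-effect fits on corrected data.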
RGS4 inhibitor: human RGS4 inhibition. Transcreener GDP fluorescence polarization, RGS4-accelerated GTP hydrolysis. P49798. hit rate 0.039% among 390,000. Potency, µM (doses to about 114 µM), without a hit: top-dose activity change, negative = inhibition, most hits filed as inhibitors. AID 504845; further: on the % scale 0 is the no-effect control and ±100 the full control effect; nearly all actives have a fitted effect of over 75% in size
Target sequence (P49798 whole entry, looked up): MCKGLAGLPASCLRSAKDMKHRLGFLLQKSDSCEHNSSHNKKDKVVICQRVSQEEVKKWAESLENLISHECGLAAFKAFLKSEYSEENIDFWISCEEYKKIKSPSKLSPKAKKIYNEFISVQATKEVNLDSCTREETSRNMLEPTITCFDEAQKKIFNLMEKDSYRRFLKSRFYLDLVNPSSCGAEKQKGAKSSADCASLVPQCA
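MLSMR compounds (23 nl, pin-transferred) preincubated 10 min at room temperature with a 500nM (2x) first reagent, then RGS4 at 900nM (2x) plus Transcreener GDP mix added; fluorescence polarization (620/688 nm) read before and after 90 min at 30 °C.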
MCF10A rereplic: induces DNA re-replication in MCF 10a normal breast cells; hit rate 2.9% among 350,000; Potency, µM (highest dose often 46.1 µM), without a hit: top-dose activity, positive = re-replication, actives largely listed as activators; MCF 10A DNA re-replication, Hoechst nuclear intensity, 48 h; AID 624296; further: % of control where 0% means no effect; nearly all actives have a fitted effect of over 50% in size
* marks the source's active call; other numbers are inactive results; i = inactive; u = inconclusive; x = not tested or not shown; ! = a repeat was not active; [ ] = dose if it differs, or a comment. Unless noted, the call rests on the fitted dose curve; in most records, active means well fitted curve in the direction sought with a large enough effect; inconclusive means small, poorly fitted or top-dose-only effect, or another doubt; inactive means no such curve, though single readings can be large; an effect the other way counts as inactive or inconclusive. Potency means the concentration at half of the fitted maximal effect.

SMILES | KB-V1 cytotox | PTAP TSG101 blk | SW480 rerep | KB-3-1 tox | RGS4 inhibitor | MCF10A rereplic
COc1ccc(NC(=O)C2CCN(C3=NS(=O)(=O)C(c4ccc(C)c(C)c4)=C3C)CC2)c(OC)c1 | i | x | x | i | 4% | x
COc1ccc(OC)c(-c2csc(NC(=O)Cc3ccccc3F)n2)c1 | u | 0% | u | i | 3% | 21µM*
COc1ccc(Nc2c3c(nc4ccccc24)CCC3)cc1 | 21µM* | 2% | 8% | u | 19% | 1%
CCN(CC)c1ccc(C=Nc2cccc(S(=O)(=O)N3CCOCC3)c2)c(O)c1 | u | -2% | -6% | i | -15% | -2%
CCCC[C@@H](CNC)NC[C@H](Cc1ccc(O)cc1)NCCc1ccc(OCC)cc1 | u | -2% | u | i | 15% | u
COc1cccc(C(=O)Nc2sc3c(c2C#N)CCN(C(C)=O)C3)c1 | u | 1% | 4.6µM* | 5.2µM* | -54% | 4.6µM*
Cc1ccc(-c2nnc(N3CCN(C(=O)COc4ccccc4)CC3)c3ccccc23)cc1 | 2.6µM* | 3% | 15% | 18µM* | 22% | u
O=C(Cn1ncc2c3ccccc3n(Cc3cccc(Cl)c3)c2c1=O)Nc1ccc(F)cc1F | i | x | x | i | 10% | x
Clc1ccc2nc(CSc3nnc(-c4c[nH]c5ccccc45)o3)cn2c1 | i | 0% | -3% | i | -2% | 8%
CCC(C)Sc1cc(-c2nc3ccc(C)cn3c2NCc2ccccc2)ccc1OC (configuration not stated) | u | -3% | u | u | 8% | u
COc1cc2c(cc1OC)C1(Nc3c-2c(-c2ccccc2)nn3-c2ccccc2)C(=O)Nc2ccccc21 (configuration not stated) | u | 0% | 5.2µM* | u | 36% | u
COc1ccc(-c2cn3nc(N4CCC(C(=O)Nc5cc(Cl)ccc5C)CC4)sc3n2)cc1 | i | x | x | i | 4% | x
O=C(NCCC1=CCCCC1)c1cnccn1 | i | -1% | 5%[9.22 µM] | i | 3% | -27%
CCN(CC)CCNC(=S)Nc1ccc2nc(N3CCCC3)cc(C)c2c1 | i | -7% | u | 15µM* | -5%[11.4 µM] | u
COc1ccc(NC(=S)Nc2cccc3ccccc23)cc1OC | i | 1% | 0% | i | -35% | 0%
CC1=C(C(=O)OC2CCCC2)C(c2ccc(C)o2)C2=C(CC(c3cccs3)CC2=O)N1 (configuration not stated) | 21µM* | -6% | u | i | u | u
N#Cc1ccccc1Cn1c(=O)n(CCCC(=O)NCc2ccccc2Cl)c(=O)c2ccccc21 | x | x | x | x | 7% | x
COc1ccc(CN2CCN(S(=O)(=O)c3ccccc3)CC2)c(OC)c1 | 18µM*! | -8% | -1% | i | -4% | 5%
CCOC(=O)c1[nH]c(C)c(C(=O)NC2CCCC2)c1C | i | 0% | -1% | i | -9% | -3%
Cc1ccc(NC(=O)Cn2c(=O)n(CCCCC(=O)NCc3ccccc3Cl)c(=O)c3ccccc32)cc1 | i | x | x | i | 0% | x
Cc1ccccc1-c1nc2c3ccccc3nc(=S)n2[nH]1 | i | 1% | 15% | i | -41% | 7.3µM*
Cc1ccccc1Cn1c(C)c(C(=O)NCc2ccc(Cl)c(Cl)c2)sc1=O | u | x | x | i | x | x
CCOC(=O)c1ccc(NC(=O)Nc2ccn(C)n2)cc1 | 16µM* | -4% | 15% | i | 1% | 6%
Cc1ccc(-n2nnnc2-c2cccnc2)cc1 | i | -5% | -21% | i | 17% | -2%
Cc1cc(N/N=C/c2c(O)ccc3ccccc23)nc(-c2ccccc2O)n1 | u | -4% | 13µM* | u | 14% | 3.3µM*
SMILES | KB-V1 cytotox | PTAP TSG101 blk | SW480 rerep | KB-3-1 tox | RGS4 inhibitor | MCF10A rereplic
COc1ccccc1C(O)c1nccn1Cc1ccccc1 (configuration not stated) | i | x | x | i | 17% | x
COc1ccc(S(=O)(=O)N[C@@H](C)C(=O)OCC(=O)Nc2cc3oc4ccccc4c3cc2OC)cc1 | i | -2% | 1% | i | -37% | 5%
O=C(Nc1cccc(S(=O)(=O)N2CCCC2)c1)c1ccc(Cl)nc1 | u | 1% | 18µM* | u | -6% | u
O=C(NCCc1ccc(Cl)cc1)c1ccc2nc(N3CCOCC3)sc2c1 | i | -3% | 4% | i | 17% | 21µM*
O=C(CCn1nnc2ccccc21)Nc1nnc(COc2ccccc2F)s1 | i | -1% | -11% | i | -12% | 0%
O=C1c2cccc(OCC(=O)N3CCCc4ccccc43)c2CCN1Cc1cccnc1 | 3.7µM* | -2% | 1% | u | 2% | 1%
COc1cc(/C=C(/C#N)c2ccc(F)cc2)ccc1Oc1ccc([N+](=O)[O-])cn1 | 2.3µM* | 0% | -3% | u | -3% | u
C(=N\NC1=Nc2cccc3cccc1c23)/c1ccccn1 | u | 6% | 14% | 23µM* | -17% | u
COC(=O)c1ccc([N+](=O)[O-])c(CS(=O)(=O)c2ccc(Cl)cc2)c1 | i | -3% | 0% | i | 2% | 4%
CCOC(=O)N1CCC(NC(=O)CSCc2nc(-c3ccc(OC)cc3)oc2C)CC1 | u | -3% | 20% | i | -8%[11.4 µM] | 2%
CCOc1cc(/C=C2/SC(=S)N(CC3CCCO3)C2=O)ccc1O (configuration not stated) | i | -4% | u | i | -10%[56.9 µM] | u
COc1cc(/C=C2\C(=O)ON=C2c2ccccc2)cc(Br)c1O | u | 22% | u | u | u | u
CC1=CC(=O)C(C(C)C)=C/C1=N/OS(=O)(=O)c1ccccc1 | 21µM* | -7% | 0.73µM* | u | -49% | 2.9µM*
CCOC(=O)c1ccccc1NC(=O)c1sc2nc3n(c(=O)c2c1C)CCCC3 | i | x | x | i | -31% | x
O=C(C1CCN(S(=O)(=O)N2CCC3(CC2)OCCO3)CC1)N1CCN(Cc2ccccc2)CC1 | i | -7% | 5.8µM* | i | -3% | u
O=C(c1cnn2c(-c3ccccc3)cc(-c3ccccc3)nc12)N1CCN(Cc2ccccc2)CC1 | i | -11% | 18µM* | u | 19%[11.4 µM] | u
Cc1nc2ccc(S(=O)(=O)N(C)CC(=O)Nc3ccc(Br)c(C)c3)cc2s1 | x | x | x | x | 5% | x
CCCNc1ccc(C(=O)OCC)cc1[N+](=O)[O-] | 13µM* | -4% | 0% | 16µM* | -9% | 4%

Screening results from PubChem BioAssay.
